Molecules are shown by their SMILES. A number with no mark means an inactive call. Activity calls are given as the source filed them. Calls follow the shape of the full dose curve.

This assay is described as follows: G protein-coupled receptor (GPCR) small molecule agonists, calcium flux assay: HEK293 wild type cell line counter screen (AID 1920065). The settings on record: HEK293 WT calcium flux, fluorescence, agonist mode; series mostly up to 57.6 µM. A digest of the protocol: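 Wild-type HEK293 cells plated 18 h, loaded with calcium dye 1 h at 37 C, then compounds added in agonist mode (ATP as positive control). Kinetic fluorescence Ex/Em 480/540 recorded 3 min at 1 sec intervals; 15 concentrations, triplicate.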
Background: Calcium assays in cells follow changes in intracellular calcium, usually with a dye or a luminescent sensor.
% is scaled to controls: 0 for no effect and ±100 for the full control effect.

As for `CC(C)CCCC(=O)O`, the result was inactive. The same measure, in the same setting: for `CN(C)CCN(Cc1ccc(Cl)cc1)c1ccccn1` the value was “inactive”. Same read-out and setting: under `N#Cc1cc2ccccc2c2ccccc12` stands “inactive”.

With `O=C(CCN1CCN2CCCC2C1)N1c2ccccc2Sc2ccc(Cl)cc21` (stereo not given), the activation was 0.367% [at 11.8 µM]. On to `CCCCCCCCCOC(C)=O`, for which the outcome was inactive. As for `Cc1cccc2nccnc12`, the outcome was inactive.

Regarding `OC[C@@H](O)[C@H](O)[C@@H](O)[C@@H](O)CO`, the result was inactive.

In the case of `OC[C@H](Cc1cccc(O)c1)[C@H](CO)Cc1cccc(O)c1`, the outcome was inactive.

In the case of `CC(=O)NCCCCCC(=O)O`, the outcome was inactive.

With `OCCN(CCO)CCN(CCO)CCO`, the outcome was inactive. Still for that read-out and setting: for `CCOC(=O)c1c(N)sc2c1CCN(Cc1ccccc1)C2` the value was “inactive”; for `CNCc1ccccc1`, “inactive”. Same read-out and setting: for `CCCCCCC(O)CCOC(C)=O` (stereo not given) the value was “inactive”.

For the compound `Oc1cn2c(n1)Nc1ccc(Cl)c(Cl)c1C2`, the activation is 0.199% [at 11.8 µM]. For the compound `CC[C@@H](N)CO`, the result was inactive. Still for that read-out and setting: for `C=CCN1CCc2nc(N)sc2CC1` the value was “inactive”; for `CC(C)OC(=O)C(C)N(C(=O)c1ccccc1)c1ccc(F)c(Cl)c1` (stereo not given), “inactive”.

With `CC/C=C\CCOC(=O)c1ccccc1O`, the outcome was inactive. Still for that read-out and setting: for `CCC(O)C(C)(C)C` (stereo not given) the value was “inactive”.

Regarding `COc1ccc(-c2coc3cc(O)ccc3c2=O)cc1`, the outcome was inactive.

For `Clc1ccc(C(Cn2ccnc2)OCc2c(Cl)cccc2Cl)c(Cl)c1` (stereo not given), the outcome was inactive.

For `CC1(c2ccccc2)OC(C(=O)O)=CC1=O` (stereo not given), the outcome was inactive. Same read-out and setting: under `C[C@H](CCC(=O)NCC(=O)O)[C@H]1CC[C@H]2[C@@H]3[C@H](O)C[C@@H]4C[C@H](O)CC[C@]4(C)[C@H]3C[C@H](O)[C@]12C` stands “inactive”; under `Oc1ccc(C(O)CNCCCCCCNCC(O)c2ccc(O)c(O)c2)cc1O` (stereo not given), “inactive”; under `COC(=O)c1ccc(NC(C)=O)cc1OC`, “inactive”.

Consider `CN1CCC(=C2c3ccccc3CC(=O)c3sccc32)CC1`, for which the outcome was inactive. Same read-out and setting: for `Cn1c(=O)cc(Oc2ccc(F)cc2F)c2cnc(NCC(C)(C)O)nc21` the value was “inactive”; for `CC(=O)c1ccc2ccc3ccccc3c2c1`, “inactive”; for `C[C@H](N)[C@H](O)c1cccc(O)c1`, “inactive”. Still for that read-out and setting: under `O=C1OCc2ccccc21` stands “inactive”.

`CC1=C(C(=O)OC(C)C)C(c2cccc([N+](=O)[O-])c2)C(C(=O)OC2CN(C(c3ccccc3)c3ccccc3)C2)=C(N)N1` (stereo not given): the result was inactive. The same measure, in the same setting: for `CC(=O)Nc1ccc(S(N)(=O)=O)cc1` the value was “inactive”; for `CC(C)[C@H](N)C(=O)OCCOCn1cnc2c(=O)[nH]c(N)nc21`, “inactive”. On the same count and under the same terms, under `C=CC(C)(CCC=C(C)C)OC(=O)c1ccccc1` (stereo not given) stands “inactive”; under `CC(=O)CCc1ccc(O)cc1`, “inactive”. Same read-out and setting: for `CC(=O)[C@H]1CC[C@H]2[C@@H]3C=CC4=CC(=O)CC[C@@]4(C)[C@@H]3CC[C@]12C` the value was “inactive”.

On to `CN(C)CCCCl`, for which the result was inactive.

`CC(C)C(=O)OCc1cccc(OC(=O)[C@@H]2N3C(=O)[C@@H](NC(=O)Cc4ccccc4)[C@H]3SC2(C)C)c1`: the outcome was inactive. Same read-out and setting: for `CCCCC(CC)C(=O)OC(C)C` (stereo not given) the value was “inactive”; for `CCCCN(C)C`, “inactive”.

The record behind these values is PubChem BioAssay (Tox21).
